From PubChem BioAssay (NCI) come the findings set out here.

About 79,000 compounds went through this panel and 15% of them were active in at least one assay; those are over-represented in the sample as a whole. A number with no mark means an inactive call. Active and inactive are the calls of the source. Cut-off read from the data, not from the text of the source: active = growth inhibition above about 70%; inactive = the rest.

Assay [1] in a line: NCI Yeast Anticancer Drug Screen. Data for the rad50 strain (AID 155).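 Note: 0% = growth of vehicle-only cultures of the same strain.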 The conditions noted are these: S. cerevisiae rad50 strain growth inhibition; at 50.0 µM; active compounds read high. In a few lines:
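Yeast carrying a defined DNA repair defect were exposed to test compounds, and growth was compared with vehicle-treated controls to give percent inhibition.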

A short description of assay [2]: NCI Yeast Anticancer Drug Screen. Data for the mec2-1 strain (AID 157). The conditions noted are these: S. cerevisiae mec2-1 strain, at 50.0 µM, active compounds read high. In a few lines: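 Vehicle-treated cultures served as reference for growth inhibition of compound-exposed mec2-1 yeast.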
Assay [3] can be described thus: NCI Yeast Anticancer Drug Screen. Data for the sgs1 mgt1 strain (AID 161).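 Note: 0% = growth of cultures given vehicle only.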 The conditions noted are these: S. cerevisiae sgs1 mgt1 strain, at 50.0 µM, active compounds read high. In a few lines: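 Read-out: growth inhibition vs vehicle controls. Cells: mutant yeast strain deficient in DNA damage repair.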
A short description of assay [4]: NCI Yeast Anticancer Drug Screen. Data for the cln2 rad14 strain (AID 165).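 Note: 0% = growth equal to vehicle treated cultures.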 The conditions noted are these: S. cerevisiae cln2 rad14 strain, at 50.0 µM, active compounds read high. In a few lines:
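Each compound was tested on cln2 rad14 yeast. Inhibition of growth was calculated against vehicle-exposed controls.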

Assay [5] can be described thus: NCI Yeast Anticancer Drug Screen. Data for the bub3 strain (AID 167). The conditions noted are these: S. cerevisiae bub3 mutant strain, at 50.0 µM, active compounds read high. In a few lines:
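Compounds were applied to a genetically altered yeast strain carrying a cell-cycle control defect. Growth inhibition was scored against vehicle-treated controls.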

Assay [6] can be described thus: NCI Yeast Anticancer Drug Screen. Data for the mlh1 rad18 strain (AID 175). The conditions noted are these: S. cerevisiae mlh1 rad18 strain growth inhibition; at 50.0 µM; active compounds read high. In a few lines: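 Vehicle-treated cultures served as the reference for growth inhibition in a yeast strain carrying DNA damage repair alterations exposed to each compound.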

As to `Cc1ccc(/C=C/C(=O)C(C)(C)CN2CCCCC2)cc1`, the growth inhibition is 35.6% in assay [1]; -9.05% in assay [2]; 25.1% in assay [3]; 14.3% in assay [4]; 10% in assay [5]; 17.9% in assay [6].

Regarding `COc1ccccc1NC(=S)N/C=C(\C#N)c1nc2ccccc2s1`, the growth inhibition was -28.4% in assay [1]; 5.95% in assay [2]; -8.9% in assay [3]; 3.45% in assay [4]; 2.3% in assay [5]; -3% in assay [6].

Take `CCN(CC)CCNc1ccccc1`: the growth inhibition in assay [1] was -0.45%; in assay [2], -13%; in assay [3], -8.55%; in assay [4], -48.4%; in assay [5] it was -4.9%; in assay [6], 14.7%.

Turning to `CC1=C[P+](c2ccccc2)(c2ccccc2)c2ccccc2O1`, the growth inhibition is 58% in assay [1]; 57.6% in assay [2]; 66.8% in assay [3]; 34.6% in assay [4]; 72.3% (active) in assay [5]; 63.1% in assay [6].

In the case of `N#CCCN(CCC#N)S(=O)(=O)c1ccccc1`, the growth inhibition in assay [1] is -3%; in assay [2], 5.65%; in assay [3], -4.9%; in assay [4], -4.2%; in assay [5] it was 14.1%; in assay [6] it was -15.6%.

`CCCCOC(=O)NC(=O)c1cn(CCCOC(=O)CCCCCCCCC(=O)OCCCn2cc(C(=O)NC(=O)OCCCC)c(=O)[nH]c2=O)c(=O)[nH]c1=O`: the growth inhibition is -23.2% in assay [1]; -28.2% in assay [2]; -32.8% in assay [3]; 5.05% in assay [4]; -5.85% in assay [5]; -35.9% in assay [6].

For the compound `CCN(CC)C(=O)CC(C)(C)O`, the growth inhibition in assay [1] was 4.95%; in assay [2] it was 9.15%; in assay [3] it was -5.75%; in assay [4] it was -0.9%; in assay [5], 6.15%; in assay [6], -1.6%.

As for `O=C1c2ccccc2C(O)(c2ccccc2)c2ccccc21`, the growth inhibition in assay [1] is 13.4%; in assay [2] it was 20.6%; in assay [3], 13.8%; in assay [4] it was -21.6%; in assay [5], 13.4%; in assay [6], 0.35%.

In the case of `O=C(ON=C1c2ccccc2C(Br)C(Br)c2ccccc21)c1cc([N+](=O)[O-])cc([N+](=O)[O-])c1` (centres undefined), the growth inhibition in assay [1] is 15.8%; in assay [2], 8.85%; in assay [3] it was 28.8%; in assay [4], -0.6%; in assay [5], 21.1%; in assay [6], 27.5%.

Take `CN(C)Cc1cc(C(C)(C)C)ccc1-c1ccc(C(C)(C)C)cc1CN(C)C`: the growth inhibition was -42.4% in assay [1]; -17.6% in assay [2]; -39.5% in assay [3]; 12.6% in assay [4]; -31.2% in assay [5]; -30.9% in assay [6].

For the compound `Cc1ccc(C)c2c1C1CCCCC3(OCCCO3)C21O` (centres undefined), the growth inhibition was -4.2% in assay [1]; -6.3% in assay [2]; -44.2% in assay [3]; -6.9% in assay [4]; -24.2% in assay [5]; -0.85% in assay [6].

On to `CC1=CC(O)C(C(O)(C(F)(F)F)C(F)(F)F)C(C)(C)C1` (centres undefined), for which the growth inhibition is -26.8% in assay [1]; -41.2% in assay [2]; -9.95% in assay [3]; -4.6% in assay [4]; 0.15% in assay [5]; -1.25% in assay [6].

Take `COC(=O)c1ccccc1NC(=O)c1ccccc1C(=O)O`: the growth inhibition in assay [1] was 6.4%; in assay [2] it was 41%; in assay [3], 35%; in assay [4], -6.55%; in assay [5], 28.5%; in assay [6], 37.2%.

In the case of `C[N+](C)([O-])CCNC(=O)c1cccc2cc3ccccc3nc12`, the growth inhibition in assay [1] is -9.8%; in assay [2], -8.9%; in assay [3], -23.5%; in assay [4], 4.3%; in assay [5] it was 10.2%; in assay [6], -46%.

Turning to `CN(C)CCOC(=O)Nc1ccccc1C(F)(F)F`, the growth inhibition in assay [1] was 16.1%; in assay [2] it was -8.1%; in assay [3] it was 17.1%; in assay [4], 21.8%; in assay [5], 19.8%; in assay [6], 12.2%.

In the case of `Cc1ccc(S(=O)(=O)O)c2c([N+](=O)[O-])cccc12`, the growth inhibition was -8.85% in assay [1]; 6.75% in assay [2]; -11.1% in assay [3]; -32.4% in assay [4]; -9.85% in assay [5]; -22.6% in assay [6].

For the compound `Clc1ccc(/C=N/N2CCN(/N=C/c3ccc(Cl)cc3)CC2)cc1`, the growth inhibition in assay [1] is -3.1%; in assay [2], -10.3%; in assay [3], -0.2%; in assay [4], -5.35%; in assay [5], 13.2%; in assay [6] it was -15%.

As to `Cc1ccc(C)c(NC(=O)CCC(=O)CC(=O)C(C)(C)C)c1`, the growth inhibition in assay [1] is -3.25%; in assay [2] it was 8.35%; in assay [3], 5.3%; in assay [4], 15.5%; in assay [5] it was -6.4%; in assay [6] it was 12.7%.

As to `CN(C)c1ccc(/C=N/NC(=O)c2ccccc2NC(=O)c2ccccc2)cc1`, the growth inhibition in assay [1] was -1.65%; in assay [2] it was -20.3%; in assay [3], -11.6%; in assay [4], -19.8%; in assay [5] it was 14.9%; in assay [6], 3.4%.
